# Experimental data reported in PubChem BioAssay (NCI).
# Compounds without any hit were thinned out: in the full panel of roughly 83,000, 20% have a hit.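 For each line, cells grew in 96-well plates with the test compound present at a single concentration for 48 hours.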 Values without a mark were called inactive. Activity calls are given as the source filed them. How the source made its calls: active means growth percent below 10; inactive means the rest.
# Columns and labels:
# Test in all cases: NCI-60 one-dose screen, 48 h (100 = growth as untreated, 0 = no growth, -100 = all killed)
# HT29 colon = conditions: 10 µM unless noted
# SNB-75 CNS = conditions: 10 µM unless noted
# SNB-19 CNS = conditions: 10 µM unless noted
# U251 CNS = conditions: 10 µM unless noted
# PC-3 prostate = conditions: 10 µM unless noted
# SK-MEL-5 melanoma = conditions: 10 µM unless noted
# UACC-62 melanoma = conditions: 10 µM unless noted
# LOX IMVI melanoma = conditions: 10 µM unless noted
# SK-MEL-28 melanoma = conditions: 10 µM unless noted
# SK-MEL-2 melanoma = conditions: 10 µM unless noted
# EKVX NSCLC = conditions: 10 µM unless noted
# SN12C renal = conditions: 10 µM unless noted
# UO-31 renal = conditions: 10 µM unless noted
# TK-10 renal = conditions: 10 µM unless noted
# ACHN renal = conditions: 10 µM unless noted
# A498 renal = conditions: 10 µM unless noted
# CCRF-CEM leukemia = conditions: 10 µM unless noted
# MOLT-4 leukemia = conditions: 10 µM unless noted
# CAKI-1 renal = conditions: 10 µM
SMILES,growth (HT29 colon),growth (SNB-75 CNS),growth (SNB-19 CNS),growth (U251 CNS),growth (PC-3 prostate),growth (SK-MEL-5 melanoma),growth (UACC-62 melanoma),growth (LOX IMVI melanoma),growth (SK-MEL-28 melanoma),growth (SK-MEL-2 melanoma),growth (EKVX NSCLC),growth (SN12C renal),growth (UO-31 renal),growth (TK-10 renal),growth (ACHN renal),growth (A498 renal),growth (CCRF-CEM leukemia),growth (MOLT-4 leukemia),growth (CAKI-1 renal)
O=C(C[n+]1cccc(Br)c1)c1ccc2c(c1)CCCC2,80.7%,101%,108%,102%,94.3%,99.2%,104%,97.1%,105%,102%,94.8%,104%,90.1%,105%,108%,106%,102%,86.2%,
COc1ccc(/C=C2\CS(=O)(=O)C/C(=C\c3ccc(OC)cc3)C2=O)cc1,-51.2% (active),60.2%,3.69% (active),-3.78% (active),-33.5% (active),-91.5% (active),-64.1% (active),-26.7% (active),-23.4% (active),-7.45% (active),,-52.1% (active),-100% (active),2.72% (active),-51% (active),36%,-0.95% (active),-16.1% (active),
Nc1ncnc2c1c(-c1ccc(Oc3ccccc3)cc1)nn2C[C@@H]1SSC[C@H]1O,13.2%,2.29% (active),40.6%,26.5%,55.7%,-59.6% (active),-70.4% (active),10.7%,,,33.2%,23.3%,0.587% (active),,11.6%,-5.51% (active),32.9%,0.449% (active),
O=[N+]([O-])c1ccccc1NC1c2ccccc2Oc2ccccc21,11%,69.5%,68.7%,40.9%,56.1%,46%,,65.1%,69.3%,57%,78.2%,92.9%,60.8%,,71.2%,10.7%,42.9%,13.8%,45.6%
CCn1c(SCC(=O)c2ccc(Br)cc2)nnc1-c1cc2c([nH]c3ccccc32)c(-c2cccc(O)c2)n1,91.6%,60.9%,98.9%,58.5%,68.6%,52.7%,89.6%,48.2%,73.7%,,67.2%,96.5%,70.4%,,,73.5%,78.5%,,83.7%
C=C1C(=O)O[C@H]2[C@H]1CC/C(COC(=O)c1cccc3ccccc13)=C\CC[C@@]1(C)O[C@@H]21,,29%,10.5%,-83.7% (active),-70.9% (active),-89% (active),-76.9% (active),-92.2% (active),-56.7% (active),-65.6% (active),-81.9% (active),-55.3% (active),-100% (active),-73.1% (active),-100% (active),82.2%,-19% (active),-15.1% (active),
CO[C@H]1/C=C/C=C/C=C/C[C@H](OC(=O)[C@@H](C)NC(=O)C2CCCCC2)[C@H](C)[C@@H](O)/C(C)=C\CCC2=CC(=O)C=C(NC(=O)C1)C2=O,,-20.2% (active),2.4% (active),,-2.95% (active),-57% (active),2.09% (active),-38.8% (active),-3.36% (active),-42.7% (active),-17% (active),-10% (active),5.46% (active),,-34.8% (active),-2.6% (active),-0.0954% (active),-10.4% (active),16.3%
Cc1ccccc1C[P+](c1ccccc1)(c1ccccc1)c1ccccc1,10.5%,9.33% (active),28.7%,16.4%,14.5%,-23.2% (active),18.8%,14.7%,27.2%,2.07% (active),29.5%,40.5%,76.6%,36.1%,71%,89.5%,24.9%,35.7%,
CC(Cc1cccc(C(F)(F)F)c1)NCCOC(=O)c1ccccc1 (stereo not given),115%,99.5%,100%,104%,103%,89.5%,102%,96.3%,107%,113%,84.6%,99.8%,,129%,,107%,105%,96.1%,87.4%
O=C(Nc1ccc(-n2cc(-c3ccncc3)c(-c3ccc(O)c(Cl)c3)n2)cc1)Nc1cc(C(F)(F)F)cc(C(F)(F)F)c1,97.2%,72.2%,47.6%,37.7%,50.4%,54%,64.1%,51.4%,76.8%,77.6%,44.6%,61.6%,,,65.5%,65.9%,55.8%,64.3%,46.6%
O=C(NCCNc1nccc(-c2c(-c3cccc(O)c3)nc3sccn23)n1)c1ccccc1O,49.2%,40.6%,90.2%,61.6%,51.1%,22.7%,0.528% (active),33.5%,41.4%,13.9%,66.8%,48%,34.6%,,46.1%,104%,18.9%,46.2%,24.3%
Nc1ncc(-c2ccc3ncnc(Nc4cncc(Cl)c4)c3c2)cn1,68.6%,31.4%,76.7%,73.3%,48.8%,66.4%,56.9%,61.5%,69.5%,66.4%,33%,69.8%,41.9%,,41.6%,0.263% (active),84.5%,77.8%,
Nc1nc(Nc2ccc(OCc3cccc(F)c3)cc2)c2c(n1)[nH]c1ccc(O)cc12,-84.2% (active),-63.5% (active),12.3%,-91% (active),4.64% (active),-78.1% (active),-75.1% (active),-96% (active),-67.4% (active),-63% (active),10.5%,-69.3% (active),-93.5% (active),-9.4% (active),-26.8% (active),75.9%,-9.7% (active),-28% (active),
CC(=O)Oc1ccc(C(OC(C)=O)OC(C)=O)cc1,99.8%,106%,104%,106%,104%,105%,101%,99.2%,107%,104%,94.1%,102%,89.8%,98.8%,,92.3%,94.5%,91.1%,
C/C(=N/O)c1ccc(NC(=O)Cn2nc(-c3ccc(Cl)cc3)nc2N)cc1,86.8%,87.3%,89.1%,90.3%,71.8%,98.1%,91.8%,97%,114%,84.9%,98.6%,102%,66%,120%,,103%,85.8%,66.7%,
Oc1ccc(Cl)cc1Sc1cc(Cl)ccc1O,,63.4%,95.1%,93.9%,89.6%,-14.2% (active),58.8%,88.1%,52.5%,94.1%,103%,86.3%,74.6%,104%,90.1%,,96.7%,80.9%,
COc1ccc(-c2nn(-c3ccc(NC(=O)c4ccc(Cl)c(C(F)(F)F)c4)cc3)cc2-c2ccncc2)cc1Cl,-39.5% (active),31.1%,42.7%,13.5%,23.2%,-69.3% (active),-14.6% (active),-63.9% (active),50.2%,4.6% (active),34.8%,44.3%,-26.8% (active),,,-5.21% (active),23.4%,1.35% (active),-33.6% (active)
N#CC1=C(N)Oc2c(ccc3ccccc23)C1c1cc(=O)oc2ccc(Cl)cc12 (stereo not given),6.85% (active),20.2%,33.4%,24.4%,18.2%,28.3%,36.5%,42%,62.9%,43.6%,44.5%,47.5%,50.9%,71.4%,50.8%,23.4%,18.6%,20.8%,
O=[N+]([O-])c1cccc(C(c2ccccc2)c2ccccc2)c1,79.8%,86.4%,97.3%,,70.4%,101%,86.7%,87.3%,107%,97.8%,79.1%,98%,75.7%,,85.9%,91%,87.2%,83.3%,56.8%
Cc1cccc(CC(=O)c2ccccc2)n1,82.1%,84.6%,88.7%,89.6%,80.5%,96.6%,74.7%,76.5%,105%,96.7%,79.2%,94.5%,81.5%,95.6%,,74.3%,71.8%,90.5%,
NN=C(c1ccc(Cl)cc1)c1ccc(Cl)cc1,,96.3%,98.9%,102%,101%,107%,100%,77.1%,117%,121%,108%,105%,81.8%,,101%,96%,89.3%,97.8%,
CCCCN(CCCC)c1ccc(C(=N)c2ccc(N(C)C)cc2)cc1,-50.8% (active),-46.6% (active),6.19% (active),-17% (active),-14.7% (active),-99.8% (active),,-95.9% (active),-70.1% (active),-69.6% (active),-11.9% (active),-30% (active),,-5.56% (active),-2.72% (active),9.81% (active),1.04% (active),1.79% (active),-28.9% (active)
Cc1ccc2oc(=O)cc(C3C(C#N)=C(N)Oc4c3ccc3ccccc43)c2c1 (stereo not given),38.8%,67.5%,84.9%,82.8%,55.6%,61.1%,61.4%,75.4%,86.2%,66.2%,77.6%,92.6%,72.3%,91.9%,99%,89.1%,81.9%,46.3%,
